# High-throughput results as filed in PubChem.
# Only some compounds are listed: those with a hit (about 1.3% of all), similar ones and a draw of the others.
# PfHsp40 rescue = rescue of PfHsp40-mediated yeast toxicity | S. cerevisiae expressing PfHsp40, growth rescue, ATP luminescence | growth rescue, % at 12.5 µM | 340,000 compounds, 0.68% hits; in the data active = growth rescue above about 28%, passing the limit was not always enough; inconclusive = no clear call, values can overlap the other calls;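 note: yeast W303a lacking pdr1 and pdr3 grown in galactose medium; growth measured after three days at 30 °C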
# ugtP null kill = compounds lethal to S. aureus RN4220 ugtP deletion mutant. OD600 growth, 16 h. growth inhibition, % (no concentration beside the values). 330,000 compounds, 0.54% hits; in the data active = growth inhibition above about 68%
# Sa RN4220 lethal = kills Staphylococcus aureus RN4220; S. aureus RN4220 growth, OD600, 16 h; inhibition, % (concentration not given with the values); 330,000 compounds, 0.33% hits; in the data active = inhibition above about 85%
# BJeLR lethal = BJeLR cell viability loss; BJeLR (HRASV12) viability, CellTiter-Glo ATP luminescence, 48 h; inhibition, % (no concentration beside the values); 300,000 compounds, 0.17% hits; AID 1554; in the data active = inhibition above about 50%; inconclusive = no clear call, values can overlap the other calls
# SARS 3CLpro inh = SARS-CoV 3CLpro protease inhibition; inhibition, % at 6 µM; 290,000 compounds, 0.14% hits; recombinant SARS-CoV 3CLpro, quenched FRET peptide cleavage; P0C6X7; in the data active = inhibition above about 12%
# Hits are given with their value; 0 = inactive; ? = inconclusive; - = no result shown.
SMILES,PfHsp40 rescue,ugtP null kill,Sa RN4220 lethal,BJeLR lethal,SARS 3CLpro inh
COc1ccc(OC)c(NC(=O)C(C)SCc2nc3sc(C)c(C)c3c(=O)[nH]2)c1 (stereo unspecified),0,0,0,-,-
CCOc1cccc(CN(C)CC2CCCN(CCc3ccc(Cl)cc3)C2)c1O (stereo unspecified),0,0,0,0,0
COc1cc(/C=C2\SC(=S)N(CCC(=O)Nc3ccc(O)cc3)C2=O)cc(OC)c1OC,0,0,0,0,0
O=C(Nc1cccc(-c2csc(Nc3ccccc3)n2)c1)c1ccccc1,73,0,0,0,-
S=C(Nc1ccccc1)Nc1ccc(OCc2ccccc2)cc1,0,0,0,0,0
COc1ccc(/C=C/C(=O)c2c(O)ccc3c(C)cc(=O)oc23)cc1,0,89.1,0,0,0
Cc1cccc(-c2ccc3ncnc(NCc4cccnc4)c3c2)c1,0,0,0,-,-
CC(=O)NC(NC(=S)Nc1ccc(C)cc1C)C(Cl)(Cl)Cl (stereo unspecified),0,0,0,0,0
C#CCOCCOCCOCCNc1nc(N2CCN(C(=O)CCCCCCCCCCNC(=O)[C@H](CO)n3cc(CCCSC)nn3)CC2)nc(N2CCN(C(=O)CCCCCCCCCCNC(=O)[C@H](CCCN=C(N)N)n3cc(C[C@@H](C)CC)nn3)CC2)n1,30,-,-,-,-
O=[N+]([O-])c1cccc(-c2csc(NN=Cc3cccc(O)c3)n2)c1,-,94,0,-,-
CCN1/C(=C\c2ccc3cc(C)ccc3[n+]2CC)Sc2cc(C)c(C)cc21,0,100,100,0,0
COc1cc(CCc2ccccc2)c(C(=O)O)c(O)c1C/C=C(/C)CCC=C(C)C,0,100,88,-,-
Cc1ccccc1Cn1nnc(C(=O)Nc2ccc3c(c2)OCCO3)c1N,106,0,0,0,-
CN(C)S(=O)(=O)c1cccc(NC(=S)Nc2cc(Cl)cc(Cl)c2)c1,0,99.9,99.7,0,0
O=C(NC1CCCCC1)C1CCN(c2nnnn2-c2ccccc2)CC1,0,0,0,0,0
CCCCOC(=O)/C=C/c1ccc(OC(=O)OC)c(OC(=O)OC)c1,287,0,0,0,0
Cn1c(=O)c2sccc2n2c(CCCC(=O)NCc3ccc(F)cc3)nnc12,0,0,0,0,0
COc1ccc(O/C(=N\S(=O)(=O)c2ccccc2)c2ccccc2)cc1,0,-,-,0,0
CCOc1ccc(NC(=O)c2ccc(NC(=O)c3cn4c5c(c(N6CCN(C)CC6)c(F)cc5c3=O)OCC4C)cc2)cc1 (stereo unspecified),0,98,98,0,0
CC(C)(C)c1cc(NCc2ccccn2)n2ncc(-c3ccccc3)c2n1,51.5,0,0,0,0
Cc1onc(-c2c(Cl)cccc2Cl)c1C(=O)N[C@@H]1C(=O)N2[C@@H]1SC(C)(C)[C@@H]2C(=O)O,0,0,0,0,0
Cc1ccn2c(C=O)c(-c3ccc(F)cc3)c(C=O)c2c1,0,0,0,0,0
Cc1cc(C(=O)COC(=O)/C=C/c2ccc(F)cc2)c(C)n1C,0,0,0,-,-
COc1ccc(-c2c(C#Cc3ccsc3)c3cc(-c4ccc(C(N)=O)cc4)ccc3n2C)cc1,0,0,0,-,-
COC(=O)C1=C(C(=O)OC)C2OC1c1cc3ccccc3cc12,71.1,-,-,-,-
SMILES,PfHsp40 rescue,ugtP null kill,Sa RN4220 lethal,BJeLR lethal,SARS 3CLpro inh
Cc1cc(C(F)F)nn1CC(=O)NC1CCCC1,0,-,-,0,0
COc1ccc(-c2cc3c(=O)n(CC(=O)NC4CCN(Cc5ccccc5)CC4)ncn3n2)cc1,83,0,0,0,0
COc1ccc(Oc2nc3ccccc3n3cccc23)cc1,0,0,0,0,0
CCC(C)C1CN(C(CN2CCCC2CN2C(N)=NCC2Cc2ccccc2)C(C)C)C(=N)N1CCCC1CCCC1 (stereo unspecified),-,100,100,-,-
CC(=O)Nc1ccc(C23CC4CC(CC(C4)C2)C3)cc1,0,0,0,0,0
CCN(CC)C(=O)c1sc(NC(=O)c2cccc([N+](=O)[O-])c2)c(C#N)c1C,0,0,0,0,0
Cc1nnc(Sc2c(N)n(C)c(=O)[nH]c2=O)s1,0,0,0,0,0
Cc1ccc(S(=O)(=O)Nc2ccccc2-c2ccccc2NS(=O)(=O)c2ccc(C)cc2)cc1,0,0,0,0,14.0
COc1ccc(NC(=O)Cc2ccc(-c3ccccc3)cc2)cn1,86,0,0,0,0
O=c1c2ccccc2nc(/C=C/c2ccccc2)n1-c1ccccc1O,0,97.5,96.1,0,0
O=C(CCc1ccccc1)NNC(=S)NC(=O)c1ccccc1,314,0,0,0,0
CC1COc2c(N3CCN(C)CC3)c(F)cc3c(=O)c(C(=O)O)cn1c23 (stereo unspecified),0,99,100,0,-
Cc1ccccc1NS(=O)(=O)c1ccc2c(c1)NC(=O)CCS2,0,0,89,0,0
COc1ccc(Br)cc1C(C)=NNC1=NCCN1,-,0,0,-,-
Cc1ccc(S(=O)(=O)c2ccc([N+](=O)[O-])o2)cc1,265,-,-,-,-
CC(=O)c1c(O)cc(O)c(C(C)=O)c1O,0,88.7,86.4,0,-
S=C(NCCc1ccc(Cl)cc1)Nc1ccc(Cl)cc1Cl,70,99,100,0,0
CCCCN(C)S(=O)(=O)c1cc2c(cc1Br)CCN2C(=O)C1CC1,123,0,0,-,-
CC(C)(C)NC(=O)CC1C[C@H](C(=O)N2CCOCC2)[C@@]2(CCC3CCCC3)c3[nH]c4ccccc4c3CCN2C1=O (stereo partly specified),0,0,0,-,-
O=C(Nc1ccc(OCC(=O)N2CCOCC2)cc1)Nc1cccc2ccccc12,0,0,0,0,0
CCOc1ccc(CCNC(=O)CS(=O)Cc2nc(-c3ccccc3Cl)oc2C)cc1OCC (stereo unspecified),0,0,0,0,0
CNC(C)c1cc(OC)ccc1OC (stereo unspecified),45.4,0,0,0,0
S=c1[nH]nc(Cc2cccs2)n1-c1ccccc1,0,0,0,0,0
O=C(NN=Cc1cc([N+](=O)[O-])ccc1O)c1ccc2c(c1)OCCO2,-,0,90,-,-
COc1ccccc1C(=O)NC(=S)NNC(=O)c1sc2ccccc2c1Cl,0,98,100,0,0
SMILES,PfHsp40 rescue,ugtP null kill,Sa RN4220 lethal,BJeLR lethal,SARS 3CLpro inh
CC1CC(C)C(=NNC(N)=O)C(C(O)CC2CCC(=O)NC2=O)C1 (stereo unspecified),33.4,0,0,-,-
COc1cc(NS(C)(=O)=O)ccc1Nc1c2ccccc2nc2ccccc12,0,99.7,0,-,-
CC(C)c1cc(C(C)C)c(S(=O)(=O)N2CCNCC2)c(C(C)C)c1,0,0,0,0,-
O=C(Nc1ccccc1Cl)C1CCN(Cc2cnn(-c3ccccc3)c2-n2cccc2)CC1,0,0,0,0,0
Cc1nn(-c2ccccc2)c2c1C(O)n1c(nc3ccccc31)S2 (stereo unspecified),0,0,0,0,0
CC(C)=NNC(=O)c1c(O)c2ccccc2[nH]c1=O,100,0,0,0,0
Cc1cc(C)c(S(=O)(=O)N2CCN(c3ccccn3)CC2)c(C)c1,53,0,0,-,-
CCN(c1ccccc1)S(=O)(=O)c1ccc(C(=O)Nc2nnc(CSC)o2)cc1,40.0,0,0,0,0
C/C(=N\N=C(/N)SC1CC(=O)N(c2ccc(Cl)c(Cl)c2)C1=O)c1cccs1 (stereo unspecified),36.6,-,-,0,0
CCOC(=O)c1sc(NC(=O)Nc2cccc(Cl)c2)cc1C,0,88,92,0,0
CCCCNc1nc2cccnc2s1,0,0,0,0,0
CC(C(=O)N1CCCC1)N1CCN(S(=O)(=O)c2ccc(C(C)(C)C)cc2)CC1 (stereo unspecified),0,0,0,-,-
CCOC(=O)c1ccccc1NC(=O)CSc1ccc(-c2ccccn2)nn1,210.9,0,0,0,0
CC(=O)N1c2ccccc2Oc2cc3ccccc3cc21,0,0,0,0,0
